From PubChem BioAssay
This is a sample that favours compounds with a hit; in the whole collection about 18% have one here.
KAT2A inh: GCN5L2 (KAT2A) acetyltransferase inhibition. Q92830. GCN5L2 HAT assay, ThioGlo1 CoA-SH fluorescence. Potency, µM (doses to about 58.9 µM), for the others: at the top dose activity change, negative = inhibition, most hits filed as inhibitors. actives 0.21% (n = 390,000)
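qHTS, 1536-well. 20nM enzyme, pH 7.5 HEPES/EDTA/Tween-20 buffer; 15 min compound preinc., RT. Start: 75uM H3(1-25), 70uM AcCoA, 50uM ThioGlo1. Read Ex340/Em540 at t=0 (autofluorescence flag) and t=20 min.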
TDP1 cell CPT: growth inhibition of DT40 Tdp1-/-;hTDP1 cells with camptothecin (screen for TDP1 inhibitors) | chicken DT40 Tdp1-/-;hTDP1 cells + 20 nM CPT, ATP luminescence, 48 h | Potency, µM (highest dose often 46.2 µM), without a hit: at the top dose activity change, negative = growth inhibition, hits mostly inhibitors | actives 12% (n = 420,000) | AID 686979; also: nearly all actives have a fitted effect of over 55% in size
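Cell growth measured by CellTiter-Glo luminescence after a minimum 48 h, 37 C compound exposure with 20 nM CPT in Tdp1-knockout DT40 cells stably expressing hTDP1, seeded 400/well; qHTS titration format.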
VDR inhibitor: vitamin D3 receptor (human) inhibition; actives 0.93% (n = 400,000); VDR-SRC2-3 peptide fluorescence polarization, 2 h; Potency, µM, without a hit: max response, negative = inhibition, actives largely listed as inhibitors; P11473
Target sequence (P11473 whole entry, looked up): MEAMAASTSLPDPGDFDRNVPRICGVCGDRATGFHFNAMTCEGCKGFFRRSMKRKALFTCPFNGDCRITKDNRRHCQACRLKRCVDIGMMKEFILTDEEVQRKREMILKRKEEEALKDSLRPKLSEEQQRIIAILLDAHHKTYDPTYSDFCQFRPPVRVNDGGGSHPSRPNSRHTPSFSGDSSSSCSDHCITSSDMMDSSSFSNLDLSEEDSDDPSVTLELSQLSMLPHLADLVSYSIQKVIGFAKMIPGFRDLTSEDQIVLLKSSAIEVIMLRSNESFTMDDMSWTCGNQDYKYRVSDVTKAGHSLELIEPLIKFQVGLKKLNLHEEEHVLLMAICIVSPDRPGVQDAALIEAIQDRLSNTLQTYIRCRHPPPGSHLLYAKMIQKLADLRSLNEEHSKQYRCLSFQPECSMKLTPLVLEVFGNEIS
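Inhibition of the VDR/SRC2-3 peptide interaction is quantified by fluorescence polarization. Compounds (23 nl, pintool) incubate with the reagents for 2 hours at ambient room temperature.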
TDP1 block: TDP1 (human) enzyme inhibition; Q9NUW8; recombinant TDP1, AlphaScreen DNA substrate cleavage; Potency, µM (highest dose often 130 µM), for the others: top-dose activity change, negative = inhibition, actives largely listed as inhibitors; actives 0.28% (n = 350,000); also: nearly all actives have a fitted effect of over 40% in size
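Recombinant human Tdp1 (E. coli-expressed, 1 nM final) preincubated with compounds 15 min at room temperature, then 5'-biotin/3'-phosphotyrosine-FITC DNA substrate (15 nM final) added for 5 min. AlphaScreen beads (10 ug/ml final) added 10 min; cleavage lowers signal.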
PLK1 PBD block: PLK1 (human) polo-box domain binding inhibition. P53350. Plk1 PBD binding of FITC phosphopeptide, fluorescence polarization. Potency, µM, inactives show max response, negative = inhibition, hits mostly inhibitors. actives 2.8% (n = 360,000); also: series mostly up to about 57 µM; nearly all actives have a fitted effect of over 65% in size
TDP1 cell noCPT: qHTS for Inhibitors of human tyrosyl-DNA phosphodiesterase 1 (TDP1): qHTS in cells in absence of CPT | DT40 Tdp1-/- hTDP1 cells, no CPT, ATP luminescence, 48 h | actives 15% (n = 420,000) | Potency, µM (doses to about 46.2 µM), for the others: top-dose activity change, negative = growth inhibition, actives largely listed as inhibitors; also: nearly all actives have a fitted effect of over 55% in size
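Growth of hTDP1-complemented DT40 Tdp1-knockout cells is measured by ATP luminescence after at least 48 hr compound exposure at 37 °C, with DMSO substituting for the 20 nM CPT used in the parallel screen.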
Active calls of the source: *; ? = inconclusive; . = no result shown; [ ] = remark or other dose. Calls follow the shape of the dose curve; as a rule, active = well fitted curve in the direction sought with a large enough effect; inconclusive = small, poorly fitted or top-dose-only effect, or another doubt; inactive = no such curve, though single readings can be large; an effect the other way counts as inactive or inconclusive. % is scaled to controls: 0 for no effect and ±100 for the full control effect; potency is read from the fitted curve at half-maximal effect.

SMILES | KAT2A inh | TDP1 cell CPT | VDR inhibitor | TDP1 block | PLK1 PBD block | TDP1 cell noCPT
CCn1c(SCC(=O)N2CCCc3ccccc32)nc2ccccc2c1=O | -4.9% | ? | -1.1% | 2.1% | -4.5% | 14.6µM*
O=C(c1cccnc1)N1C2CCC1CC(O)(c1ccc(F)cc1)C2 (stereo unspecified) | -3.5% | -1.7% | -8.4% | 0.0% | 1.2% | -1.5%
Cc1cc(C)c(C(=O)c2ccc(C(=O)N(C(C)C)C(C)C)cc2)c(C)c1 | -6.1% | 16.4µM* | -13.8% | -7.6% | -11.4% | 18.4µM*
COc1cccc(-c2cc(C(F)(F)F)nc(-n3cc(C)cn3)n2)c1 | -10.6% | 14.6µM* | -16.7% | 4.6% | ? | 16.4µM*
O=S(=O)(c1ccccc1)N1CCC2(CCN(Cc3ccccc3)CC2)CC1 | 1.6% | 12.6% | 1.6% | . | . | -8.6%
COc1ccc(C2=NN(C(=O)c3cccs3)C(O)(C(F)(F)F)C2)cc1 (stereo unspecified) | -0.1% | ? | -2.9% | 0.0% | -1.2% | 16.4µM*
CC1=C(C(=O)OC2CCCC2)C(c2ccccc2Cl)CC(=O)N1 (stereo unspecified) | -3.3% | 16.4µM* | -16.1% | 0.0%[12.3 µM] | . | 13µM*
O=c1cc(CN2CCN(CCO)CC2)c2cc3c(cc2o1)CCC3 | -4.6% | -16.0% | -10.0% | 8.2% | 1.9% | -10.4%
Cc1ccc(S(=O)(=O)N2CCC(=O)N(C(COCc3cccc(C(F)(F)F)c3)C(C)C)CC2)cc1 (stereo unspecified) | -10.7% | 16.4µM* | -9.0% | 0.0% | -2.0% | 20.6µM*
COc1ccc(C(=O)C2CCCN(Cc3cnc(N4CCOCC4)s3)C2)c(OC)c1 (stereo unspecified) | 4.5% | -16.8% | -7.2% | -3.6% | 0.0% | 16.4µM*
O=C(CSc1nc2ccccc2nc1N1CCCC1)Nc1ccc(Cl)cc1 | -10.6% | ? | ? | . | -10.3% | 25.9µM*
C=CCN(C(=O)c1csnn1)C(C(=O)NCc1ccc(F)cc1)c1cccs1 (stereo unspecified) | 0.3% | -23.2% | 3.4% | -0.2% | -1.3% | ?
Cc1cccc(C(=O)Oc2c(Sc3ccccc3)c(C)nn2C(C)(C)C)c1 | -12.0% | ? | -26.9% | . | . | 23.1µM*
O=C(c1ccc2c(c1)OCO2)C1CCCN(Cc2cccn2-c2cccnc2)C1 (stereo unspecified) | 1.2% | 23.1µM* | 4.5% | 7.3% | -7.4% | 14.6µM*
COc1cccc2sc(=NC(=O)CCS(=O)(=O)c3ccc(C)cc3)n(C)c12 | -2.5% | ? | -17.4% | . | 0.7% | 20.6µM*
COC(=O)/C=C1/S/C(=N/NC(=O)c2ccc(OC)cc2)NC1=O | -12.2% | -0.8% | -2.0% | 1.4% | -12.8% | 16.5%
CC1(C)OCC(COC(=O)Nc2cccnc2)([N+](=O)[O-])CO1 | 2.5% | -0.8% | -17.0% | 5.1% | -15.1% | -15.5%
COc1ccc(OC)c(NS(=O)(=O)c2ccc(NC(=O)C3COc4ccccc4O3)cc2)c1 (stereo unspecified) | -14.4% | 14.6µM* | -4.1% | 4.5% | -0.6% | 18.4µM*
Cc1cccc(-n2ncc(C(=O)NCc3ccco3)c2C2CCN(C(=O)OC(C)(C)C)CC2)c1 | -3.5% | 16.4µM* | 12.2% | 5.3% | . | ?
Cc1cc(-c2ccccc2)nc(N/N=C/c2ccco2)n1 | -4.4% | 29.1µM* | -4.0% | 4.8% | -8.9% | ?
COc1ccc(-c2nc(SCCOc3ccccc3Cl)n3[nH]c(=O)cc3n2)cc1 | 1.8% | 20.6µM* | 1.2% | 5.3% | . | ?
Cc1ccc(-n2ncc(C(=O)N3CCN(Cc4ccccc4)CC3)c2C2CCN(C(=O)OC(C)(C)C)CC2)c(C)c1 | 21.6% | 4.61µM* | 9.4% | 7.4% | . | 13µM*
FC(F)(F)c1ccccc1Cl | . | . | . | 5.4% | . | .
O=S(=O)(Nc1ccc(S(=O)(=O)N2CCCC2)cc1)c1ccc(F)cc1F | -5.5% | 3.2% | -4.6% | 1.9% | 2.2% | -3.0%
C[C@@H]1CN([C@H](C)CO)C(=O)CCCn2nncc2CO[C@H]1CN(C)Cc1ccc(-c2ccccc2)cc1 | . | ? | . | . | -1.7% | ?
SMILES | KAT2A inh | TDP1 cell CPT | VDR inhibitor | TDP1 block | PLK1 PBD block | TDP1 cell noCPT
CC(C)(C)OC(=O)N1CCN(c2ccc([N+](=O)[O-])cc2)CC1 | -21.2% | -0.4% | -21.8% | 0.6% | 0.1% | 3.5%
Oc1c(Cl)cc(CN2CCCCC2)c2cccnc12 | -5.4% | . | . | . | . | .
COc1ccc(S(=O)(=O)N2CCCCC2)cc1NC(=O)c1ccc(OC)c(OC)c1 | -2.3% | -1.6% | -21.9% | -8.6% | -2.2% | -16.7%
Cc1ccc(C)c(S(=O)(=O)n2nc(C)c(S(=O)(=O)N3CCCCCC3)c2C)c1 | -14.5% | -2.4% | -3.1% | 6.5% | . | 6.1%
O=C(c1cnccn1)N1CCC[C@@]2(CCN(c3ccccn3)C2)C1 | 12.6% | 12.5% | 0.9% | . | . | -17.8%
Cc1ccc(/C=N/n2cnc3sc(C)c(C)c3c2=O)o1 | -9.2% | 0.0% | ? | 5.1% | 21.2µM* | -13.5%
CN(C)c1nc(N/N=C\c2ccc(Cl)c([N+](=O)[O-])c2)nc(Nc2ccc(F)cc2)n1 | . | 5.17µM* | 5.9% | . | 0.0% | 5.17µM*
Cc1ccc(NC(=O)C(=O)NCC(c2cccnc2)N2CCN(Cc3ccccc3)CC2)cc1C (stereo unspecified) | -7.6% | 16.4µM* | 9.3% | 6.5% | . | 16.4µM*
CC(C)c1c(O)ccc2c1CCC1C(C)(C)CCC[C@@]21C (stereo partly specified) | -26.6% | ? | 10.0% | 13.0%[56.1 µM] | . | ?
O=C(Nc1ccncc1)c1cc(S(=O)(=O)N2CCOCC2)ccc1Cl | -1.2% | -10.5% | -20.7% | . | -8.8% | -23.8%
CCS(=O)(=O)N1CCc2cc(C(=O)NCCc3ccc(OC)c(OC)c3)ccc21 | -2.1% | -6.5% | 21.0% | 2.9% | . | -12.7%
COc1ccc(NC(=O)c2nc(SCc3ccc(F)cc3)ncc2Cl)cc1 | -2.0% | -10.8% | 4.7% | 0.0% | . | ?
CCc1ccc(NC(=O)CNC(=O)Cn2c(C)cc3ccccc3c2=O)cc1 | 2.0% | -1.2% | -11.2% | 5.9% | . | -2.4%
CC(C)n1c(CN2CCN(C)CC2)nc2c1c(=O)n(C)c(=O)n2C | . | 14.1% | 3.8% | . | -3.6% | -11.2%
COc1ccccc1N1CCN(C(=O)CSc2nc(-c3ccco3)cc(C(F)(F)F)n2)CC1 | -22.1% | ? | 9.1% | 9.5% | -10.4% | 23.1µM*
C/C(=N\O)C(C)(C)Nc1ccccc1F | 1.9% | -14.4% | ? | . | 1.8% | -13.5%
